Source: PubChem
SW480 rerep: A quantitative high throughput screen for small molecules that induce DNA re-replication in SW480 colon adenocarcinoma cells; AID 624297, 2012; Potency, µM (series often up to 46.1 µM), for inactives: top-dose re-replication activation, hits mostly activators; 340,000 compounds, 1.8% hits; SW480 DNA re-replication, Hoechst DNA content imaging, 48 h; further: % of control where 0% means no effect; nearly all actives have a fitted effect of over 55% in size
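250 cells/well; 23 nL cpd via pin tool; 48 hr, 37 C, 5% CO2; Hoechst 40 min; imager read of total nuclear intensity, ex 405/em 500-530 nm.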
MCF10A rerep: A quantitative high throughput screen for small molecules that induce DNA re-replication in MCF 10a normal breast cells; MCF 10A DNA re-replication, Hoechst nuclear intensity, 48 h; Potency, µM (doses to about 46.1 µM), for the others: at the top dose activity, positive = re-replication, most hits filed as activators; 350,000 compounds, 2.9% hits; further: % of control where 0% means no effect; nearly all actives have a fitted effect of over 50% in size
HT1080-NT tox: qHTS for induction of synthetic lethality in tumor cells producing 2HG: qHTS for the HT-1080-NT fibrosarcoma cell line; HT-1080-NT fibrosarcoma viability, CellTiter-Glo ATP luminescence, 48 h; Potency, µM (series often up to 46.1 µM), without a hit: top-dose activity, negative = less viability, most hits filed as cytotoxic; 360,000 compounds, 1.6% hits; AID 686970, 2013;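 further: NT is the 2HG producing partner of a matched IDH1 knockdown line; 0% = DMSO-treated cells and -100% = media-only wells without cells; nearly all actives have a fitted effect of over 55% in size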
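HT-1080-NT fibrosarcoma cells (2HG-overproducing), 750 cells/well in RPMI with 5% FBS, dosed after 2 h and incubated 48 h at 37C. CellTiter-Glo luminescence normalized to DMSO and no-cell wells; concentration-response curves fitted and classed.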
KB-3-1 tox: qHTS assay for MDR1-selective chemotherapeutics: Primary screen using the parental adenocarcinoma cell KB-3-1; KB-3-1 viability, CellTiter-Glo ATP luminescence, 72 h; Potency, µM (titrated, usually from 46.1 µM), hits mostly cytotoxic; 400,000 compounds, 1.4% hits; AID 1347075, 2019; further: on the % scale 0 is the no-effect control and ±100 the full control effect; nearly all actives have a fitted effect of over 60% in size
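Cytotoxicity measured as CellTiter-Glo luminescence after 72 h at 37 C. Compound titrations were pinned onto drug-naive KB-3-1 parental adenocarcinoma cells grown in DMEM with 10% FBS, and normalized data fitted to concentration-response curves.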
HT1080 IDH1KD tx: qHTS for induction of synthetic lethality in tumor cells producing 2HG: qHTS for the HT-1080-IDH1KD cell line; HT-1080 IDH1 knockdown viability, ATP luminescence, 48 h; Potency, µM (doses to about 46.1 µM), for inactives: top-dose activity, negative = toxicity, usual class: cytotoxic; 360,000 compounds, 2% hits;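 further: 0% = DMSO wells and -100% = cell-free medium wells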
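Assay cells: HT-1080 with IDH1 knockdown, 750 per well, RPMI/5% FBS. Exposure: 48 h at 37 °C following 2 h pre-incubation. Read: CellTiter-Glo luminescence; fitted concentration-response, curve class assigned.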
KB-V1 MDR tox: qHTS assay for MDR1-selective chemotherapeutics: Primary screen using the drug-selected MDR subline cells KB-V1; KB-V1 MDR cells viability, CellTiter-Glo, 72 h; Potency, µM (top dose mostly 46.1 µM), most hits filed as cytotoxic; 400,000 compounds, 3.4% hits; AID 1347076, 2019; further: on the % scale 0 is the no-effect control and ±100 the full control effect; nearly all actives have a fitted effect of over 60% in size
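Luminescent ATP read-out (CellTiter-Glo, 10 min) measures survival of drug-selected KB-V1 MDR cells after 72 h, 37 degrees C compound exposure. Medium: phenol-red-free DMEM, 10% FBS. Values from fitted concentration-response curves.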
Active calls of the source: *; i = inactive; ? = inconclusive; nt = no result given; [ ] = dose if it differs, or a comment. Sampled rows, rich in hits. Any-hit rate of the full collection: about 8%. The call rests on the fitted dose curve; in most records, active means well fitted curve in the direction sought with a large enough effect; inconclusive means small, poorly fitted or top-dose-only effect, or another doubt; inactive means no such curve, though single readings can be large; an effect the other way counts as inactive or inconclusive. Potency means the concentration at half of the fitted maximal effect.

SMILES	SW480 rerep	MCF10A rerep	HT1080-NT tox	KB-3-1 tox	HT1080 IDH1KD tx	KB-V1 MDR tox
COc1cc(Cl)c(C)cc1NC(=O)Cn1cc(S(=O)(=O)N2CCN(c3ccccc3F)CC2)c2ccccc2c1=O	nt	nt	nt	i	nt	i
CCOC(=O)N1CCN(S(=O)(=O)c2ccc(F)c(C(=O)Nc3ccc(C(C)C)cc3)c2)CC1	8%	18%	-11%	i	-11%	6.5µM*
Cn1c(NCC(O)CO)nc2c1c(=O)n(Cc1ccc(Cl)c(Cl)c1)c(=O)n2C (configuration not stated)	-8%	2%	-11%	i	-4%[9.24 µM]	i
COC(=O)c1ccc(CNCC(=O)Nc2ccc(C(=O)OC)cc2)cc1	2%	16µM*	0%	i	-2%	i
Cc1cc(C)cc(C(=O)NCC(=O)OCC(=O)N(C)C2CCS(=O)(=O)C2)c1 (configuration not stated)	-12%	-6%	16%	i	10%	?
N#Cc1ccc(-c2csc(NNC(=O)c3ccccc3)n2)cc1	?	-3%	-4%	i	10µM*	i
O=C(c1cc2cc(F)ccc2[nH]1)N1CCC(Cc2ccccc2)CC1	5%	8.2µM*	-23%	i	-8%	i
COc1ccc(/C=N/NC(=O)CCn2nc(C)cc2C)cc1	-8%	-2%	0%	?	6%	i
CCOC(=O)c1sc(NC(=O)CC)nc1C	-4%	?	10%	i	-1%	i
COc1cccc(-c2cc(NC=O)c3ncc(-c4cc(OC)c(OC)c(OC)c4)n3c2)c1	nt	nt	?	1µM*	?	2.1µM*
CCCCCNCC(=O)Nc1cccc(C(=O)Nc2cccc(C(F)(F)F)c2)c1	18%	?	21µM*	?	16µM*	23µM*
O=C(Nc1ccc2c(c1)OCO2)c1cc(C2CC2)on1	-1%	?	?	?	8.2µM*	i
COc1ccc(C2=C(CN(C)C)C(c3ccccc3)c3ccccc3O2)cc1 (configuration not stated)	?	26%	21µM*	i	23µM*	12µM*
O=[N+]([O-])c1cc(S(=O)(=O)N2CCCC2)ccc1OCCOc1ccccc1	-4%	?	10%[9.24 µM]	i	-5%	i
O=C(Nc1c(-c2ccccc2)nc2ncccn12)c1cc2ccccc2oc1=O	-1%	-10%	4%	i	4%	i
CCn1c(/C=C/c2cc(Br)ccc2O)nc2ccccc2c1=O	?	16µM*	-18%	?	-23%	i
Cc1cccc(NC(=S)N2CCC(c3nc4ccccc4o3)CC2)c1	1%	1%	11%	i	8%	i
CCN(CC)C(=O)C1=C(C)N(CCCN2CCCC2=O)C(=O)C(CC(=O)NC(c2ccccc2)c2ccccc2)C1 (configuration not stated)	nt	nt	-4%	i	11%	i
Cc1oc(-c2cccc(Cl)c2)nc1CN1CCCC(C(=O)NCCCN2CCOCC2)C1 (configuration not stated)	12%	?	-21%	i	-29%	13µM*
Cn1c(=O)c2cc(NC(=O)CCc3ccccc3)ccc2n1-c1ccccc1F	nt	nt	?	?	7.3µM*	i
Cc1ccc(C)c(NC(=O)Cn2nnc(C(=O)NCc3cccs3)c2N)c1	13%	?	?	i	23µM*	i
COc1ccc(/C(N)=N/OC(=O)CCC2CCCC2)cc1	4%	-1%	0%	i	7%	i
O=C(NCc1cccnc1)c1ccccc1[N+](=O)[O-]	-1%	3%	-7%	i	-7%	i
